Screening data: PubChem, National Center for Advancing Translational Sciences (NCATS)
G9a inh: qHTS Assay for Inhibitors of Histone Lysine Methyltransferase G9a | G9a H3K9 monomethylation, AlphaScreen, 2 h | Potency, µM (series often up to 102 µM), without a hit: at the highest dose activity, negative = inhibition, usual class: inhibitors | hit rate 8.8% among 350,000; further: on the % scale 0 is the no-effect control and ±100 the full control effect; nearly all actives have a fitted effect of over 75% in size
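Enzyme 20 nM + cpd, 15 min RT; add b-H3K9 pep 500 nM / SAM 20 uM; 2 h RT; anti-H3K9me1 Ab 0.5 ug/mL + SA donor / anti-rabbit acceptor beads 20 ug/mL each, 10 min; AlphaScreen read.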
L3MBTL1 block: qHTS Assay for the Inhibitors of L3MBTL1 | Lethal(3)malignant brain tumor-like protein 1 (Homo sapiens), Q9Y468 | AlphaScreen L3MBTL1–H3K9me1 peptide binding | Potency, µM (highest dose often 57.1 µM), inactives show at the top dose activity, negative = inhibition, hits mostly inhibitors | hit rate 0.66% among 230,000; further: on the % scale 0 is the no-effect control and ±100 the full control effect; nearly all actives have a fitted effect of over 60% in size
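L3MBTL1 50 nM + b-AHA-H3(1-15)K9me1 75 nM, 30 min RT; compound added, 30 min RT; streptavidin donor/Ni-chelate acceptor beads 10 ug/mL each final, 30 min RT dark; AlphaScreen read.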
HP1b binding inh: HTS for Inhibitors of HP1-beta Chromodomain Interactions with Methylated Histone Tails | AlphaScreen HP1-beta / biotin-H3K9me3 peptide binding | Potency, µM (highest dose often 114 µM), without a hit: at the top dose activity change, negative = inhibition, most hits filed as inhibitors | hit rate 0.56% among 390,000 | AID 540317, 2011; further: nearly all actives have a fitted effect of over 70% in size
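Compound inhibition of the preformed complex between 50 nM HP1-beta and 50 nM biotinylated H3K9me3 peptide was read by AlphaScreen. Buffer was PBS pH 7.4 with 0.01% Tween-20. Incubations ran 30 min at room temperature, with 10 ug/mL donor/acceptor beads.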
Sfp inh: qHTS Assay for Inhibitors of Bacillus subtilis Sfp phosphopantetheinyl transferase (PPTase); Potency, µM, without a hit: largest response in the series, negative = inhibition, most hits filed as inhibitors; Biochemical Sfp PPTase activity, qHTS; hit rate 3.5% among 310,000; 4'-phosphopantetheinyl transferase ffp (Bacillus subtilis), Q9F4F7;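 further: the enzyme is Sfp with the accession as filed and its product quenches rhodamine fluorescence; 0% = enzyme reaction without inhibitor and -100% = no enzyme wells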
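Compounds were incubated with enzyme (final 15 nM) for 15 min at room temperature before substrate addition started the reaction. Fluorescence at 525 nm excitation, 598 nm emission was recorded immediately and after 30 minutes.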
JMJD2A Tudor: qHTS Assay for Inhibitors of JMJD2A-Tudor Domain; Potency, µM (titrated, usually from 114 µM), without a hit: top-dose activity change, negative = inhibition, most hits filed as inhibitors; AID 504339, 2011; hit rate 4.4% among 390,000; AlphaScreen JMJD2A-Tudor / H3K4me3 peptide binding; further: on the % scale 0 is the no-effect control and ±100 the full control effect; nearly all actives have a fitted effect of over 50% in size
BAZ2B block: qHTS Assay for Inhibitors of BAZ2B; hit rate 4.4% among 360,000; AlphaScreen BAZ2B-H3K14Ac peptide displacement; Bromodomain adjacent to zinc finger domain protein 2B (Homo sapiens), Q9UIF8; Potency, µM (top dose mostly 114 µM), for inactives: top-dose activity change, negative = inhibition, hits mostly inhibitors; further: on the % scale 0 is the no-effect control and ±100 the full control effect; nearly all actives have a fitted effect of over 60% in size
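BAZ2B (50 nM) with biotin-H3(5-23)K14Ac peptide (50 nM) in PBS pH 7.4, 0.01% Tween-20, preformed 30 min, then compound 30 min at room temperature; top concentration 110uM. AlphaScreen streptavidin donor/nickel chelate acceptor beads (10 ug/mL final), 20 min dark, signal read.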
The depositor's hits bear a star; ? = inconclusive; / = no result shown; [ ] = remark or other dose. Most compounds without a hit are left out; they make up all but 12% or so of the library. The call rests on the fitted dose curve; in most records, active means well fitted curve in the direction sought with a large enough effect; inconclusive means small, poorly fitted or top-dose-only effect, or another doubt; inactive means no such curve, though single readings can be large; an effect the other way counts as inactive or inconclusive. Potency means the concentration at half of the fitted maximal effect.

SMILES | G9a inh | L3MBTL1 block | HP1b binding inh | Sfp inh | JMJD2A Tudor | BAZ2B block
COc1ccc(CNc2ncc(-c3ccccc3)n2C)c2ccccc12 | / | -12% | ? | -24% | 18µM* | 50µM*
COc1cc(/C=C2\C(=N)N3N=C(C)SC3=NC2=O)cc(Cl)c1OCCOc1ccc(NC(C)=O)cc1 | -2% | / | 14% | -8% | -6% | 79µM*
CCCN1CCN(C(=S)Nc2sc(CC)cc2C(=O)OC)CC1 | 50µM* | -20% | 15% | -5% | ? | -37%
CCOc1ccc(C(=O)Nc2cc(NC(=O)c3ccc(OCC)c(Cl)c3)cc(C(=O)O)c2)cc1Cl | ? | 0% | ? | 2% | 50µM* | ?
COc1cc(NC(=S)N2CCN(C)CC2)c(OC)cc1Cl | 40µM* | -4%[11.4 µM] | 12% | 28µM* | 1% | -19%
O=[N+]([O-])c1ccc(N2CCN(Cc3cccc([N+](=O)[O-])c3)CC2)cc1 | -11% | -11% | -7% | 3% | ? | ?
CCC1CCC(C(=O)NNC(=O)c2cc(-c3ccco3)[nH]n2)CC1 (configuration not stated) | 14µM* | -5% | 19% | 45µM* | -19% | ?
COc1ccc(CCNC(=O)CSC2=NS(=O)(=O)c3cc(Cl)ccc3N2)cc1OC | -40% | -5% | -9% | / | -1% | 6%
CCCS(=O)(=O)c1c(S(=O)(=O)CCC)c2cc(C(C)(C)C)ccn2c1C(=O)c1ccc(OC)c(OC)c1 | -36%[59 µM] | / | 14% | / | ? | -23%
Oc1ccc(/C=N/N=C/c2ccc(O)cc2)cc1 | ? | -3% | 28% | 23% | -25% | -29%
CN1Cc2sc(NC(=S)NC(=O)c3ccccc3)c(C#N)c2CC1(C)C | 10µM* | ? | ? | 32µM* | 35µM* | 45µM*
Cc1ccc(C2=NC(c3ccccc3)=Nc3ccc(Cl)cc3N2)cc1 | 8%[59 µM] | / | 22% | / | -18% | -13%
Cc1ccc(C(=O)NC(=S)Nc2ccc3[nH]c(=O)[nH]c3c2)cc1 | 50µM* | 0% | 12% | -15% | ? | 7%
COc1ccc(CNC(=S)Nc2cc(C)cc(C)c2)cc1 | -41% | -3% | 36% | 3% | 5% | 1%
Cc1ccc(Cn2c(/C=C/c3ccco3)nc3ccccc32)cc1 | 40µM* | -13% | 11% | ? | -1% | ?
COc1cc(=O)[nH]c(SC(C)C(=O)Nc2nc3c(s2)CCCC3)n1 (configuration not stated) | -24% | / | 29% | 19% | 8% | -4%
CCN1C(=O)[C@H]2[C@H]3[C@H](O)[C@H](O)C/C(=N/OC[C@@H](C)[C@H](OCc4ccccc4)C(C)C)[C@@H]3CC[C@@H]2C1=O | / | / | / | 13% | / | /
COc1cc(C(=O)Nc2c(C(=O)O)[nH]c3ccc(C)cc23)cc(OC)c1OC | ? | / | -4% | -1% | -20% | -21%
CCCCNC(=S)NC(C)(C)CO | 11µM* | 2% | 20% | 9% | -10% | -3%
COc1ccc(CNC(=O)C[C@H]2C[C@H](C(=O)N3CCCCC3)[C@@]3(C)c4[nH]c5ccc(Cl)cc5c4CCN3C2=O)cc1OC | / | -8% | -7% | / | 56µM* | /
CCc1nc(-c2cc(S(=O)(=O)N3CCN(c4ccc(F)cc4)CC3)ccc2OC)no1 | ? | / | 27% | / | -17% | -26%
Clc1ccc(-n2c(Cc3ccccc3)nnc2SCc2nc(-c3cccs3)no2)cc1 | -14%[59 µM] | / | 44% | / | -24% | -16%
